Measurements taken from PubChem BioAssay (EPA / NIEHS).
Results filed as inconclusive are left out. Active and inactive are the calls of the source. Rule for the calls: active = hit-call score of the fitted dose curve at least 0.9, where 1 is the maximum; inconclusive = response in the unintended direction; inactive = score below 0.9.

Read-out: Broad substrate specificity ATP-binding cassette transporter ABCG2 (Homo sapiens) (UniProt Q9UNQ0)
Assay: CLD_ABCG2_24hr: CellzDirect (CLD) Gene Expression Assay for ABC Transporter (ABCG2) at 24 hours (AID 2283685)
Experimental: CLD_24hr is a cell-based, multiplexed-readout assay that uses hepatocyte, a human liver primary cell, with measurements taken at 24 hours after chemical dosing in a 96-well plate.CLD_ABCG2_24hr is one of 16 assay component(s) measured or calculated from the CLD_24hr assay. It is designed to make measurements of mRNA induction, a form of inducible reporter, as detected with chemiluminescence signals by Quantitative Nuclease Protection Assay (qNPA) technology.Data from the assay component CLD_ABCG2_24hr was analyzed at the endpoint, CLD_ABCG2_24hr, in the positive analysis fitting direction relative to DMSO as the negative control and baseline of activity. Using a type of inducible reporter, gain-of-signal activity can be used to understand changes in the reporter gene as they relate to the gene ABCG2. Furthermore, this assay endpoint can be referred to as a primary readout. To generalize the intended target to other relatable targets, this assay endpoint is annotated to the transporter intended target family, where subfamily is ABC transporter.
Human hepatocyte cultures were treated daily for two consecutive days with fresh dosing solutions containing appropriate concentrations of the 320 ToxCast chemicals (chemical identities were blinded to CellzDirect and other ToxCast collaborators), vehicle control (0.2% DMSO), and positive control inducers as summarized in Table 1. Due to the large number of treatment groups and chemicals examined, the ToxCast chemicals were divided into two groups (spanning two independent cultures of hepatocytes from separate donor preparations (Hu778: ToxCast plates 1 and 2; Hu776: ToxCast plates 3 and 4). Each preparation of human hepatocyte cultures was treated with respective vehicle control, medium only control, set of six positive controls/reference chemicals for the five hepatic receptor pathways, and a subset of eight of the ToxCast chemicals (indoxacarb, pyrithiobac-sodium, norflurazon, cyhalofop-butyl, methomyl, thiram, acetochlor, and propiconazole). These replicate data, coupled with internal replicates designed within the blinded ToxCast chemical library, provided additional data to evaluate interindividual differences between hepatocyte preparations and their potential impact on chemical profiles.Cell morphology and integrity were evaluated using phase-contrast microscopy as an indicator of hepatocyte cell health (Tyson & Green, 1987). Cultures for each treatment group (i.e., media, vehicle [0.2% DMSO], positive control inducers [multiple concentrations], and the ToxCast chemicals [multiple concentrations]) were observed and cell morphology was assessed relative to vehicle control cultures at each harvest time point (0, 6, 24, or 48 h). […] Images were evaluated at the conclusion of the study to assess changes in cell integrity and account for the effects of chemical exposure on uncharacteristic changes in concentration-dependent gene expression profiles. The results from these determinations of apparent cytotoxicity were annotated (yes/no) alongside the corresponding qNPA data for reference.At the conclusion of each treatment period, hepatocyte cultures (96-well) were washed with 1 volume of HBSS, lysed by addition of 25 ul ArrayPlate lysis buffer (HTG, Tucson, AZ), and 70 ul/well of Denaturation Oil, denatured by incubation at 95C for 10 min, and frozen at approximately -70C until analysis by nuclease protection assay (qNPA) (Roberts et al., 2007). For qNPA analysis, cell lysates were thawed at 50C for approximately 30 min, qNPA probes were added, and samples were incubated at 95C for 10 min to begin the detection process by denaturing the target RNA, dissociating the duplexes and secondary structure hybridization. At the conclusion of the hybridization period, S1 nuclease reagent was added to each sample to digest all nonprotected nucleotides at 50C for 60-90 min. […]

Broad substrate specificity ATP-binding cassette transporter ABCG2 (Homo sapiens), sequence (Q9UNQ0 whole entry, looked up): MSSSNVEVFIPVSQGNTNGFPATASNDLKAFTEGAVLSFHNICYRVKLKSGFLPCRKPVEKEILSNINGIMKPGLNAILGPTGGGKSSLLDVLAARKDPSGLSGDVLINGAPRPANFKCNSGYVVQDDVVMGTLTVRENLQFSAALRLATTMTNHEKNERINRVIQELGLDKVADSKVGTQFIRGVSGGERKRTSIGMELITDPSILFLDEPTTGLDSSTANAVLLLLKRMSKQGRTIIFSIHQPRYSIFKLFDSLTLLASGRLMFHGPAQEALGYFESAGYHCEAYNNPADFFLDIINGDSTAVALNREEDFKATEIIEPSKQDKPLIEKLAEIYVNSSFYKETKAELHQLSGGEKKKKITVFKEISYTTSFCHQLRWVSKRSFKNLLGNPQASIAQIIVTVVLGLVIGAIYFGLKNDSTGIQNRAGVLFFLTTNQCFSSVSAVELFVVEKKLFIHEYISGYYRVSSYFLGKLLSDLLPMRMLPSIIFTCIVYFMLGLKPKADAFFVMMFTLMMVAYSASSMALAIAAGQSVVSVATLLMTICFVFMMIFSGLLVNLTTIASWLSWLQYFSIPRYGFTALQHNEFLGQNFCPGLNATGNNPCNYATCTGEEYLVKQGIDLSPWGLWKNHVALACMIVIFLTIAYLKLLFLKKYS

| Compound | outcome |
| --- | --- |
| COP(=S)(OC)SCn1nnc2ccccc2c1=O | inactive |
| CO/N=C(/C1=NOCCO1)c1ccccc1Oc1ncnc(Oc2ccccc2Cl)c1F | inactive |
| Cc1nc(N(C)C)nc(OC(=O)N(C)C)c1C | inactive |
| CC(C)N1C(=O)N(c2ccccc2)CSC1=NC(C)(C)C | inactive |
| COCC(=O)N(c1c(C)cccc1C)C(C)C(=O)OC (stereo not given) | inactive |
| CC(C)N1C(=O)c2ccccc2NS1(=O)=O | inactive |
| C=C(C)CN(CC)c1c([N+](=O)[O-])cc(C(F)(F)F)cc1[N+](=O)[O-] | inactive |
| CCCCC(O)(Cn1cncn1)c1ccc(Cl)cc1Cl (stereo not given) | inactive |
| CC1(C)C(C=C(Cl)Cl)C1C(=O)OC(C#N)c1cccc(Oc2ccccc2)c1 (stereo not given) | inactive |
| CCOP(=S)(OCC)Oc1nc(Cl)n(C(C)C)n1 | inactive |
| CC(C)=CC1C(C(=O)OCc2coc(Cc3ccccc3)c2)C1(C)C (stereo not given) | inactive |
| Nc1c(Cl)c(F)nc(OCC(=O)O)c1Cl | inactive |
| CCOc1nc(C(Cl)(Cl)Cl)ns1 | inactive |
| COP(=O)(OC)O/C(C)=C/C(=O)N(C)C | inactive |
| N#CN=C1SCCN1Cc1ccc(Cl)nc1 | inactive |
| CCOc1nc(F)cc2nc(S(=O)(=O)Nc3c(Cl)cccc3Cl)nn12 | inactive |
| C=CCOC(=O)C(C)(C)OC(=O)c1cc(-n2c(=O)cc(C(F)(F)F)n(C)c2=O)ccc1Cl | inactive |
| Cc1ccc(N=CN(C)C=Nc2ccc(C)cc2C)c(C)c1 | inactive |
| Nc1c(Cl)c(Cl)nc(C(=O)O)c1Cl | inactive |
| COCC(C)N(C(=O)CCl)c1c(C)csc1C (stereo not given) | inactive |

| Compound | outcome |
| --- | --- |
| CC(C)Oc1cccc(NC(=O)c2ccccc2C(F)(F)F)c1 | inactive |
| COC(=O)c1c(C(F)F)nc(C(F)(F)F)c(C2=NCCS2)c1CC(C)C | inactive |
| COC(=O)NC(=S)Nc1ccccc1NC(=S)NC(=O)OC | inactive |
| CC(C)(C)C(=O)C(Oc1ccc(Cl)cc1)n1cncn1 (stereo not given) | inactive |
| CCNC(=O)NC(=O)C(C#N)=NOC | inactive |
| CC1(C)CCC(=Cc2ccc(Cl)cc2)C1(O)Cn1cncn1 (stereo not given) | inactive |
| Clc1cccc(C(Cl)(Cl)Cl)n1 | inactive |
| CNC(=O)Oc1cccc2ccccc12 | inactive |
| CC1(C)CON(Cc2ccccc2Cl)C1=O | inactive |
| CN=C=S | inactive |
| COCc1cnc(C2=NC(C)(C(C)C)C(=O)N2)c(C(=O)O)c1 (stereo not given) | inactive |
| CCCC(=NOCC)C1=C(O)CC(CC(C)SCC)CC1=O (stereo not given) | inactive |
| CC1(C)C(C(=O)OC(C#N)c2cccc(Oc3ccccc3)c2)C1(C)C (stereo not given) | inactive |
| CCOC(=O)C(C)OC(=O)c1cc(Oc2ccc(C(F)(F)F)cc2Cl)ccc1[N+](=O)[O-] (stereo not given) | inactive |
| OC(c1ccc(Cl)cc1)(c1ccc(Cl)cc1)C(Cl)(Cl)Cl | inactive |
| CCCCC(C#N)(Cn1cncn1)c1ccc(Cl)cc1 (stereo not given) | inactive |
| O=C1C2CC=CCC2C(=O)N1SC(Cl)(Cl)Cl (stereo not given) | inactive |
| COc1cc(Cl)c(OC)cc1Cl | inactive |
| CC(C)C1(C)N=C(c2ncccc2C(=O)O)NC1=O (stereo not given) | inactive |
| CCCN(CC)CC1COC2(CCC(C(C)(C)C)CC2)O1 (stereo not given) | inactive |
